Inconclusive results are not listed. Entries that show only a call come without a potency. Activity calls are given as the source filed them. Calls come from the whole dose curve; as a rule, active = well fitted inhibition curve with a large enough effect; inconclusive = small, poorly fitted or top-dose-only effect; inactive = no such curve, though single readings can be large or run the other way.
Potency is the fitted concentration of half-maximal effect.

Sequence of Chromobox protein homolog 1 (Homo sapiens) (P83916 whole entry, looked up): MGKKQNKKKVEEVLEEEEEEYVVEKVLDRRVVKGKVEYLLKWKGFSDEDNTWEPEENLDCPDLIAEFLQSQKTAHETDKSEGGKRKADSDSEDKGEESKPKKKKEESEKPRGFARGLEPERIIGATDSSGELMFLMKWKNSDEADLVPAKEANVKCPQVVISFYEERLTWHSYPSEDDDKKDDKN

The target in the assay is Chromobox protein homolog 1 (Homo sapiens) (UniProt P83916). The assay can be described thus: qHTS Validation Assay for Inhibitors of HP1-beta Chromodomain Interactions with Methylated Histone Tails (AID 488953). Note: nearly all actives have a fitted effect of over 50% in size. The settings on record: HP1-beta chromodomain / methylated histone peptide binding assay; series mostly up to 114 µM. The source says:
As our understanding of epigenetics expands, it is becoming clear that players in this field are potential targets for drug development. This area of epigenetic therapy has established applications for the treatment of cancer and neurological diseases. We have been involved in this field for a number of years and have performed high-throughput screens to identify the first small molecule inhibitors of protein methyltransferases. These methyltransferases target multiple substrates, and thus regulate many arms of an epigenetic pathway. The methylation of different substrates often generates docking sites for effector proteins that harbor binding domains (chromo, tudor, PHD, MBT and ANK repeats).
It has been proposed that the binding sites generated for different proteins by these post-translational modifcations mediate downstream effects on chromatin. Consistent with this theory, di- and tri-methylation of histone H3K9 facilitates the binding of heterochromatin protein HP1. The HP1 protein harbors a chromodomain that is responsible for the methyl-dependent interaction between HP1 and lysine 9 of histone H3. HP1 was first described in flies as a heterochromatin associated protein that can regulate gene silencing. It harbors a chromodomain that binds H3K9me3. In addition, it harbors a chromoshadow domain that interacts with a large number of proteins that are involved in heterochromatin formation and gene repression. There are three highly related HP1 isoforms. All three variants are associated with pericentric heterochromatin and it is not clear whether they have specific or redundant functions. MPP8 is also involved in the repression of gene in euchromatic regions (unpublished data) and like HP1 its chromodomain binds H3K9me3. MPP8 harbors an ankyrin repeat region that is likely involved in binding and recruiting interacting proteins with transcriptional repressive function, much like the chromoshadow domain of HP1 does.
We hypothesize that by inhibiting specific protein-protein interactions we will be able to develop compounds that block a single arm of an epigenetic pathway. The specificity attained by blocking a single protein-protein interaction will be far greater than that attained by blocking the enzyme that regulates one of many interactions.
Low-affinity protein-protein interactions (Kd in the single- to double-digit micromolar range) such as those discussed here have been very difficult to assay by traditional techniques such as fluorescence polarization or fluorescence resonance energy transfer. We have developed a sensitive chemiluminescence-based assay (Quinn, et al. 2009), which serves as the starting point for this project.
The following is a validation assay to identify lead compounds that can block methyl-dependent protein-protein interactions (specifically HP1-beta), which can be used as probes to analyze these methyl-driven interactions and perhaps even developed into targeted epigenetic therapies.
Assay Provider: Mark T. Bedford, MD Anderson
Screening Center PI: Austin, C.P.
Screening Center: NIH Chemical Genomics Center [NCGC]
To each well, 2 uL of HP1-beta protein (final 50 nM) and 1 uL biotinylated histone peptide trimethylated at Lys9 [b-H3(1-18)K9me3] (final 50 nM) was added in 1x PBS buffer, pH 7.4, containing 0.01% Tween-20 using a nanoliter dispenser. Formation of a protein-peptide complex proceeded at room temperature for 30 min. A Kalypsys pin-tool was employed to transfer 23 nL of library compound solution in DMSO to each well. Aurintricarboxylic acid (ATA) was used as an intraplate control with a 12-point titration in duplicate. Following a 30 min incubation of the protein-peptide complex with compounds at room temperature, a mixture of 40 ug/mL each streptavidin-coated donor and nickel chelate acceptor AlphaScreen beads (final 10 ug/mL) was added in a 1 uL dispense for a final volume of 4 uL. Plates were incubated protected from the light for 30 min at room temperature. […]
On the technique in general: Quantitative high-throughput screening tests each substance at several concentrations.
Turning to `C=C(C)C1CC=C(C(=O)O)CC1` (stereo not given), the Potency entry is “inactive”.
For `O=C(O)CCC(=O)N1CCCC1C(=O)O` (stereo not given) the value was “inactive”.
For `Cc1cc2c(cc1Cl)N(C(=O)Nc1ccnc3ccccc13)CC2` the value was “inactive”; for `N#C/C(=C\c1ccc(O)c(O)c1)C(=O)NCCc1ccccc1`, 10 µM (active).
The same measure for `Nc1ccc2c3c(cccc13)C(=O)NC2=O`: “inactive”; for `COc1ccc(NC(=O)c2ccc(-c3ccc(-c4noc(C)n4)cc3C)cc2)cc1N1CCN(C)CC1`: 31.6 µM (active).
As for `N[C@@H](CS(=O)O)C(=O)O`, the Potency result was “inactive”.
For `CC[C@@H]1Cc2cc(O)ccc2C2=C1c1ccc(O)cc1C[C@H]2CC` the value was 31.6 µM (active); for `c1ccc2c(c1)CC(N1CCN(c3cccc4c3OCCO4)CC1)C2`, 0.006 µM (active).
The same measure for `CC(C)C[C@H](NC(=O)C1OC1C(=O)O)C(=O)NCCCCN=C(N)N` (stereo not given in full): 0.006 µM (active).
In the case of `NCCNS(=O)(=O)c1cccc2c(Cl)cccc12`, the Potency entry is “inactive”.
The same measure for `CC(N)(Cc1ccc(O)cc1)C(=O)O` (stereo not given): “inactive”; for `Oc1cc(O)c2c(c1)O[C@H](c1ccc(O)c(O)c1)[C@@H](O)C2`: “inactive”; for `Nc1ncnc2c1ncn2C1CCCC1`: “inactive”.
The same measure for `NC[C@@H]1O[C@H](c2ccccc2)Cc2c1ccc(O)c2O`: “inactive”; for `Nc1ncnc2c1nc(Sc1ccc(Cl)cc1)n2[C@H]1OC2COP(=O)(O)O[C@@H]2C1O` (stereo not given in full): “inactive”; for `NC1CCN(O)C1=O` (stereo not given): “inactive”.
For `Cc1cccc(C)c1OCC(N)C(C)C` (stereo not given) the value was “inactive”; for `C=CCNc1ncnc2ccc(Br)cc12`, “inactive”.
For the molecule `COCc1nc2c([nH]1)c(=O)n(C)c(=O)n2CC(C)C`, the Potency result is “inactive”.
With `N=C(N)c1ccccc1`, the Potency result was “inactive”.
The same measure for `NC(N)=N[C@@H](CCC(=O)O)C(=O)O`: “inactive”; for `CCc1ccc2c(-c3cccc(Cl)c3)nc(=O)n(CC)c2n1`: “inactive”; for `Nc1nc2ccc(Cl)cc2c2nc(-c3ccco3)nn12`: “inactive”.
For `NC(Cc1cccc(-c2ccccc2CP(=O)(O)O)c1)C(=O)O` (stereo not given), the Potency entry was “inactive”.
For `Cc1ccccc1/C=C/C1=NCCN1` the value was “inactive”; for `CCCn1c(=O)c2c(ncn2C)n(CCC)c1=O`, “inactive”; for `N[C@H](C(=O)O)c1cc(O)cc(O)c1`, “inactive”.
The same measure for `CC(C)NC[C@H](O)COc1cccc2ccccc12`: “inactive”; for `CCOC(=O)C12CC1/C(=N/O)c1ccccc1O2` (stereo not given): “inactive”.
For `N=C(N)c1ccc(N)cc1` the value was “inactive”; for `CCCCCCCCCCC/C=C\C(C)(C)/C=C\CCCC(=O)O`, “inactive”; for `O=c1[nH]c(=O)c2nc3ccccc3nc2[nH]1`, “inactive”.
Regarding `Cn1cc(C(=O)OCC2CCN(CCNS(C)(=O)=O)CC2)c2ccccc21`, the Potency entry was “inactive”.
The same measure for `C[C@@]1(C2CCCC2)Cc2cc(OCC(=O)O)c(Cl)c(Cl)c2C1=O`: “inactive”; for `CC1CNCCN1S(=O)(=O)c1cccc2cnccc12` (stereo not given): “inactive”.
For `CC(C)Cn1c(=O)n(C)c(=O)c2[nH]cnc21` the value was “inactive”.
The same measure for `c1ccc(C(NCCNC(c2ccccc2)c2ccccc2)c2ccccc2)cc1`: “inactive”; for `O=C(O)[C@H]1NCCC[C@H]1C(=O)O`: “inactive”; for `Cn1cc(C(F)(F)F)nc1-c1ccc(OCC(O)CNCCOc2ccc(O)c(C(N)=O)c2)cc1` (stereo not given): “inactive”.

For the origin of these results see PubChem BioAssay (NCATS).
